# Measurements taken from PubChem BioAssay (NCI).
# The panel holds about 83,000 compounds, 20% with a hit somewhere; the sample as a whole holds those more often.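 48-hour exposure, single concentration, 96-well plates; percent growth endpoint where 0 means no net growth. Active: below 10.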 Unmarked numbers belong to inactive results. Active and inactive are the calls of the source.
# Tested on: COLO 205 colon
# Experiment: NCI-60 one-dose screen, 48 h (100 = growth as untreated, 0 = no growth, -100 = all killed)
# Details: 10 µM
row,Structure (SMILES),growth
1,Cn1cnc([N+](=O)[O-])c1/C=C1\Oc2ccc(Cl)cc2C1=O,100%
2,CCOC(=S)Sc1ccc([N+](=O)[O-])cc1[N+](=O)[O-],-13.1% (active)
3,NC(N)=NS(=O)(=O)c1ccc(Nc2ccc3nnc(-c4ccncc4)n3n2)cc1,111%
4,N#C/C(=C\N1C(=O)/C(=C/c2cccc([N+](=O)[O-])c2)SC1=S)c1nc2ccccc2s1,101%
5,CC(=O)Nc1ccc(Sc2ccc(NC(C)=O)cc2)cc1,101%
6,O=C(CCl)N1c2ccccc2Sc2ccc3ccccc3c21,-76.3% (active)
7,Cc1ccc(Cl)cc1Nc1nc(C(F)(F)F)ccc1C(=O)N/N=C/c1c(Cl)cccc1Cl,-51.5% (active)
8,COc1ccc(C2C=C(c3ccc(Cl)c(Cl)c3)N=C3SC(C)=CN32)cc1OC (centres undefined),72.1%
9,CCn1nc(-c2ccccn2)c2cccnc2c1=S,30.9%
10,C=C[C@]1(C)C=C2C(=O)[C@@]3(O)OC(=O)[C@@]4(CCCC(C)(C)[C@H]34)[C@@]2(O)CC1,-98.2% (active)
11,CCN(CC)CCCOC(=O)Nc1ccccc1Cl,118%
12,O=S(=O)(NC1c2ccccc2Oc2ccccc21)c1cc(Cl)ccc1Cl,98.9%
13,N#Cc1ccc(-n2cnc(NC(=O)[C@H]3CCN(C#N)C3)c2)cc1,-55.3% (active)
14,CC(=O)n1nc(C(=O)OC(C)(C)C)c2cc(F)c(F)cc21,103%
15,O=C1CC[C@@H](C(=O)N[C@H]2CSSC[C@@H](C(=O)NCCc3ccccc3)NC(=O)[C@H](Cc3ccccc3)NC(=O)[C@@H]3CCCN3C(=O)[C@@H]3CCCN3C2=O)N1,119%
16,CCc1c(C(=O)NCc2c(O)ccc3cccc(O)c23)[nH]c(C)c1C(C)=O,69.5%
17,CS(=O)(=O)Nc1ccc(OCc2nnc(-c3ccc(Cl)cc3)o2)c(F)c1,110%
18,COc1ccc(-c2nc(-c3nc4ccc(OC)cc4[nH]3)c3ccccn23)cc1,95.1%
19,CC(C)c1ncc(CO)n1Cc1c(Cl)cccc1Cl,89.6%
20,NC1CCC(Nc2nc(NCc3ccc(-c4ccco4)nc3)c3ncn(C4CCCC4)c3n2)CC1 (centres undefined),-62.7% (active)
21,c1ccc(C2CCCCC2)c(OCCCCCN2CCNCC2)c1,-74.6% (active)
22,N#Cc1c(-c2ccccc2)nc(SCC(=O)N2CCOCC2)[nH]c1=O,105%
23,Cc1cn(C(=O)/C(Cl)=C(/Cl)C(=O)O)c2ccccc12,91.7%
24,C=CCNCCCN1C(=O)c2ccc3c4c(ccc(c24)C1=O)C(=O)N(CCCNCC=C)C3=O,-86.8% (active)
